The record followed here is PubChem BioAssay (EPA / NIEHS).

Usually AC50 stands for the midpoint of the concentration-response curve, whichever way the signal moves.

Several values for one entry are separate records, joined by “and”; a condition that tells them apart may be missing. Equal values may be shown once. Activity calls are given as the source filed them. How the source made its calls: active means hit-call score of the fitted dose curve at least 0.9, where 1 is the maximum; inactive means score below 0.9.

Experiment [1] is described as follows: CEETOX_H295R_OHPROG: CeeTox H295R High-throughput Steroidogenesis Assay for OH-Progesterone (OHPROG) (AID 2283435).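 Further: human adrenal H295R cells primed 48 h with 10 µM forskolin; 17alpha-hydroxyprogesterone secreted into medium measured by HPLC-MS/MS.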 The settings on record: actives raise or lower the signal. The essentials:
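Secreted 17alpha-hydroxyprogesterone is read by tandem MS from media of forskolin-primed H295R cells dosed with chemical for 48 h. Activity is fitted in both directions against DMSO baseline; cytotoxic concentrations are re-tested diluted.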

Experiment [2] is described as follows: CEETOX_H295R_PROG: CeeTox H295R High-throughput Steroidogenesis Assay for Progesterone (PROG) (AID 2283442).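 On AC50: human H295R adrenal cells primed with 10 µM forskolin before dosing.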 As to conditions: actives raise or lower the signal. An outline of the steps: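 H295R adrenal cells prestimulated 48 h with 10 uM forskolin, then exposed 48 h to test chemical in 0.1% DMSO. Progesterone in medium quantified by HPLC-MS/MS after MTBE extraction; viability checked by MTT in same wells.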

Read-out in experiment [3]: Tumor necrosis factor receptor superfamily member 6 (Homo sapiens) (UniProt P25445)
The experiment in a line: LTEA_HepaRG_FAS: Life Technologies and Expression Analysis (LTEA) Assay for Fas cell surface death receptor (FAS) using HepaRG (AID 2283447). The settings on record: mRNA level, 48 h; actives raise or lower the signal. The essentials: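 Differentiated human HepaRG cells, pre-cultured 48 h, were exposed in duplicate for 48 h to 8-point half-log concentrations (top 100 uM, 0.5% DMSO) in serum-free induction medium; FAS mRNA measured by qRT-PCR, normalized to ACTB/GAPDH/POLR2A, bidirectional fit versus DMSO.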

Read-out in experiment [4]: Fatty acid synthase (Homo sapiens) (UniProt P49327)
The experiment is described as follows: LTEA_HepaRG_FASN: Life Technologies and Expression Analysis (LTEA) Assay for Fatty Acid Synthase (FASN) using HepaRG (AID 2283448). The settings on record: mRNA level, 48 h; actives raise or lower the signal. An outline of the steps:
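Transcript-level assay: HepaRG liver cells are treated for 48 h across an eight-point range topping at 100 uM, and FASN mRNA, normalized to three housekeeping genes, is compared with DMSO controls in both directions.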

Read-out in experiment [5]: Cyclin D2 (CCND2), CCND2 (gene 894)
The experiment is described as follows: LTEA_HepaRG_CCND2: Life Technologies and Expression Analysis (LTEA) Assay for Cyclin D2 (CCND2) using HepaRG (AID 2283449).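 Further: CCND2 transcript measured by TaqMan qRT-PCR and normalised to three housekeeping genes.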 As to conditions: mRNA level, 48 h; actives raise or lower the signal. The essentials:
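Differentiated human HepaRG cells were exposed for 48 h in serum-free induction medium to eight half-log concentrations topping at 100 uM (0.5% DMSO vehicle). CCND2 mRNA was quantified by TaqMan qRT-PCR, normalised to ACTB, GAPDH and POLR2A, and fitted bidirectionally against DMSO.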

Read-out in experiment [6]: Cyclin Dependent Kinase Inhibitor 1A (CDKN1A), CDKN1A (gene 1026)
The experiment in a line: LTEA_HepaRG_CDKN1A: Life Technologies and Expression Analysis (LTEA) Assay for Cyclin Dependent Kinase Inhibitor 1A (CDKN1A) using HepaRG (AID 2283450). The settings on record: mRNA level, 48 h; actives raise or lower the signal. An outline of the steps: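 Differentiated HepaRG cells in serum-free induction medium, exposed 48 h in duplicate to eight half-log concentrations up to 100 uM in 0.5% DMSO. mRNA measured by TaqMan qRT-PCR, normalized to ACTB, GAPDH, POLR2A; bidirectional fit versus DMSO.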

Read-out in experiment [7]: Cyclin D1 (CCND1), CCND1 (gene 595)
The experiment is described as follows: LTEA_HepaRG_CCND1: Life Technologies and Expression Analysis (LTEA) Assay for Cyclin D1 (CCND1) using HepaRG (AID 2283451). As to conditions: mRNA level, 48 h; actives raise or lower the signal. An outline of the steps: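 Differentiated HepaRG cells exposed 48 h in serum-free induction medium to eight half-log concentrations from 100 uM top, 0.5% DMSO, duplicates. CCND1 mRNA measured by Fluidigm TaqMan qRT-PCR, normalised to ACTB, GAPDH, POLR2A; bidirectional fit.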

Read-out in experiment [8]: catalase (CAT), CAT (gene 847)
The experiment is described as follows: LTEA_HepaRG_CAT: Life Technologies and Expression Analysis (LTEA) Assay for catalase (CAT) using HepaRG (AID 2283452). As to conditions: mRNA level, 48 h; actives raise or lower the signal. An outline of the steps: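 Differentiated HepaRG cells in serum-free induction medium were dosed 48 h in duplicate, eight half-log concentrations from 100 uM in 0.5% DMSO. Transcript measured by TaqMan qRT-PCR, normalised to ACTB/GAPDH/POLR2A, fitted bidirectionally against DMSO.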

Read-out in experiment [9]: flavin-containing dimethylaniline monooxygenases 3 (FMO3), FMO3 (gene 2328)
The experiment in a line: LTEA_HepaRG_FMO3: Life Technologies and Expression Analysis (LTEA) Assay for flavin-containing dimethylaniline monooxygenases 3 (FMO3) using HepaRG (AID 2283453). The settings on record: mRNA level, 48 h; actives raise or lower the signal. An outline of the steps:
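HepaRG, 48 h exposure, 8-pt half-log series from 100 uM, 0.5% DMSO vehicle, duplicates; FMO3 transcript by Fluidigm TaqMan qRT-PCR, housekeeping-normalized; gain/loss fit vs DMSO.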

Read-out in experiment [10]: Forkhead box O1 (FOXO1), FOXO1 (gene 2308)
The experiment in a line: LTEA_HepaRG_FOXO1: Life Technologies and Expression Analysis (LTEA) Assay for Forkhead box O1 (FOXO1) using HepaRG (AID 2283456). The settings on record: mRNA level, 48 h; actives raise or lower the signal. The essentials: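 Differentiated human HepaRG cells in serum-free induction medium were exposed in duplicate for 48 h to eight half-log concentrations (top 100 uM, 0.5% DMSO). FOXO1 mRNA was measured by TaqMan qRT-PCR, normalised to ACTB, GAPDH and POLR2A, and fitted bidirectionally against DMSO.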

Read-out in experiment [11]: growth arrest and DNA damage 45 (GADD45A), GADD45A (gene 1647)
The experiment in a line: LTEA_HepaRG_GADD45A: Life Technologies and Expression Analysis (LTEA) Assay for growth arrest and DNA damage 45 (GADD45A) using HepaRG (AID 2283458). As to conditions: mRNA level, 48 h; actives raise or lower the signal. The essentials:
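Human HepaRG liver cells are treated in duplicate for 48 h with chemicals in 0.5% DMSO, highest concentration 100 uM. Expression is read by qRT-PCR and analyzed in both directions against vehicle.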

Read-out in experiment [12]: Forkhead box O3 (FOXO3), FOXO3 (gene 2309)
The experiment is described as follows: LTEA_HepaRG_FOXO3: Life Technologies and Expression Analysis (LTEA) Assay for Forkhead box O3 (FOXO3) using HepaRG (AID 2283459). As to conditions: mRNA level, 48 h; actives raise or lower the signal. The essentials: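 Differentiated human HepaRG cells in serum-free induction medium were exposed in duplicate for 48 h to eight half-log concentrations up to 100 uM in 0.5% DMSO. FOXO3 mRNA was quantified by qRT-PCR, normalized to ACTB, GAPDH and POLR2A, with bidirectional fitting versus DMSO.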

Experiment [13] in a line: CEETOX_H295R_CORTISOL: CeeTox H295R High-throughput Steroidogenesis Assay for Cortisol (AID 2283438).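 Further: cortisol secreted into medium quantified by LC-MS/MS.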 As to conditions: actives raise or lower the signal. The essentials: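 Human adrenocortical H295R cells (passage ≤10) received test chemicals for 48 h after forskolin priming. Secreted cortisol was measured by LC-MS/MS.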
Experiment [14] in a line: CEETOX_H295R_DOC: CeeTox H295R High-throughput Steroidogenesis Assay for DOC (AID 2283439). As to conditions: actives raise or lower the signal. The essentials:
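Secreted DOC was quantified from H295R media by HPLC-MS/MS after 48 h chemical exposure following 48 h forskolin (10 uM) prestimulation. Values were fitted in both directions relative to DMSO, the negative control and baseline.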

Read-out in experiment [15]: CFLAR gene, CFLAR (gene 8837)
The experiment in a line: LTEA_HepaRG_CFLAR: Life Technologies and Expression Analysis (LTEA) Assay for CFLAR gene using HepaRG (AID 2283455). As to conditions: mRNA level, 48 h; actives raise or lower the signal. An outline of the steps:
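HepaRG cells were plated for 48 h, switched to serum-free induction medium, then exposed in duplicate for 48 h to 8 concentrations (top 100 uM, half-log steps, 0.5% DMSO). CFLAR mRNA was measured by qRT-PCR, normalized to ACTB, GAPDH and POLR2A.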

A short description of experiment [16]: CEETOX_H295R_ESTRADIOL: CeeTox H295R High-throughput Steroidogenesis Assay for Estradiol (AID 2283440).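 Further: estradiol secreted into medium quantified by LC-MS/MS after dansyl derivatisation.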 The settings on record: actives raise or lower the signal. The essentials:
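H295R cells pre-stimulated 48 h with 10 uM forskolin, then exposed 48 h to chemical in 0.1% DMSO. Medium estradiol quantified by MTBE extraction, dansyl derivatisation and HPLC-MS/MS; bidirectional fit versus DMSO; MTT viability required >/=70%.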

Experiment [17] in a line: CEETOX_H295R_ESTRONE: CeeTox H295R High-throughput Steroidogenesis Assay for Estrone (AID 2283441).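 Further: estrone secreted into medium measured by LC-MS/MS after dansyl derivatization.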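 On AC50: human adrenal H295R cells prestimulated with forskolin for two days.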 The settings on record: actives raise or lower the signal. An outline of the steps:
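H295R cells; 48 h forskolin (10 uM) prestimulation; 48 h compound exposure, 0.1% DMSO final. Medium estrone: MTBE extraction, dansyl derivatization, HPLC-MS/MS. Bidirectional fit vs DMSO.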

Experiment [18] is described as follows: CEETOX_H295R_ANDR: CeeTox H295R High-throughput Steroidogenesis Assay for Androstenedione (ANDR) (AID 2283436). As to conditions: actives raise or lower the signal. An outline of the steps: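 H295R human adrenal cells (passages ≤10) were exposed to test chemicals for 48 h; androstenedione in medium was MTBE-extracted and quantified by HPLC-MS/MS against a 7-point standard curve. Bidirectional fitting used DMSO as baseline.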

The nature of experiment [19]: CEETOX_H295R_TESTO: CeeTox H295R High-throughput Steroidogenesis Assay for Testosterone (TESTO) (AID 2283457).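 Further: cells exposed to chemicals for 48 h before medium collection.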 As to conditions: actives raise or lower the signal. The essentials:
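H295R adrenal cells, passage ≤10, exposed to chemicals for 48 h. Testosterone in medium measured by MTBE extraction and HPLC-MS/MS against a 7-point standard curve. Bidirectional fit versus DMSO; MTT viability checked in the same wells.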

Fatty acid synthase (Homo sapiens), sequence (P49327 whole entry, looked up): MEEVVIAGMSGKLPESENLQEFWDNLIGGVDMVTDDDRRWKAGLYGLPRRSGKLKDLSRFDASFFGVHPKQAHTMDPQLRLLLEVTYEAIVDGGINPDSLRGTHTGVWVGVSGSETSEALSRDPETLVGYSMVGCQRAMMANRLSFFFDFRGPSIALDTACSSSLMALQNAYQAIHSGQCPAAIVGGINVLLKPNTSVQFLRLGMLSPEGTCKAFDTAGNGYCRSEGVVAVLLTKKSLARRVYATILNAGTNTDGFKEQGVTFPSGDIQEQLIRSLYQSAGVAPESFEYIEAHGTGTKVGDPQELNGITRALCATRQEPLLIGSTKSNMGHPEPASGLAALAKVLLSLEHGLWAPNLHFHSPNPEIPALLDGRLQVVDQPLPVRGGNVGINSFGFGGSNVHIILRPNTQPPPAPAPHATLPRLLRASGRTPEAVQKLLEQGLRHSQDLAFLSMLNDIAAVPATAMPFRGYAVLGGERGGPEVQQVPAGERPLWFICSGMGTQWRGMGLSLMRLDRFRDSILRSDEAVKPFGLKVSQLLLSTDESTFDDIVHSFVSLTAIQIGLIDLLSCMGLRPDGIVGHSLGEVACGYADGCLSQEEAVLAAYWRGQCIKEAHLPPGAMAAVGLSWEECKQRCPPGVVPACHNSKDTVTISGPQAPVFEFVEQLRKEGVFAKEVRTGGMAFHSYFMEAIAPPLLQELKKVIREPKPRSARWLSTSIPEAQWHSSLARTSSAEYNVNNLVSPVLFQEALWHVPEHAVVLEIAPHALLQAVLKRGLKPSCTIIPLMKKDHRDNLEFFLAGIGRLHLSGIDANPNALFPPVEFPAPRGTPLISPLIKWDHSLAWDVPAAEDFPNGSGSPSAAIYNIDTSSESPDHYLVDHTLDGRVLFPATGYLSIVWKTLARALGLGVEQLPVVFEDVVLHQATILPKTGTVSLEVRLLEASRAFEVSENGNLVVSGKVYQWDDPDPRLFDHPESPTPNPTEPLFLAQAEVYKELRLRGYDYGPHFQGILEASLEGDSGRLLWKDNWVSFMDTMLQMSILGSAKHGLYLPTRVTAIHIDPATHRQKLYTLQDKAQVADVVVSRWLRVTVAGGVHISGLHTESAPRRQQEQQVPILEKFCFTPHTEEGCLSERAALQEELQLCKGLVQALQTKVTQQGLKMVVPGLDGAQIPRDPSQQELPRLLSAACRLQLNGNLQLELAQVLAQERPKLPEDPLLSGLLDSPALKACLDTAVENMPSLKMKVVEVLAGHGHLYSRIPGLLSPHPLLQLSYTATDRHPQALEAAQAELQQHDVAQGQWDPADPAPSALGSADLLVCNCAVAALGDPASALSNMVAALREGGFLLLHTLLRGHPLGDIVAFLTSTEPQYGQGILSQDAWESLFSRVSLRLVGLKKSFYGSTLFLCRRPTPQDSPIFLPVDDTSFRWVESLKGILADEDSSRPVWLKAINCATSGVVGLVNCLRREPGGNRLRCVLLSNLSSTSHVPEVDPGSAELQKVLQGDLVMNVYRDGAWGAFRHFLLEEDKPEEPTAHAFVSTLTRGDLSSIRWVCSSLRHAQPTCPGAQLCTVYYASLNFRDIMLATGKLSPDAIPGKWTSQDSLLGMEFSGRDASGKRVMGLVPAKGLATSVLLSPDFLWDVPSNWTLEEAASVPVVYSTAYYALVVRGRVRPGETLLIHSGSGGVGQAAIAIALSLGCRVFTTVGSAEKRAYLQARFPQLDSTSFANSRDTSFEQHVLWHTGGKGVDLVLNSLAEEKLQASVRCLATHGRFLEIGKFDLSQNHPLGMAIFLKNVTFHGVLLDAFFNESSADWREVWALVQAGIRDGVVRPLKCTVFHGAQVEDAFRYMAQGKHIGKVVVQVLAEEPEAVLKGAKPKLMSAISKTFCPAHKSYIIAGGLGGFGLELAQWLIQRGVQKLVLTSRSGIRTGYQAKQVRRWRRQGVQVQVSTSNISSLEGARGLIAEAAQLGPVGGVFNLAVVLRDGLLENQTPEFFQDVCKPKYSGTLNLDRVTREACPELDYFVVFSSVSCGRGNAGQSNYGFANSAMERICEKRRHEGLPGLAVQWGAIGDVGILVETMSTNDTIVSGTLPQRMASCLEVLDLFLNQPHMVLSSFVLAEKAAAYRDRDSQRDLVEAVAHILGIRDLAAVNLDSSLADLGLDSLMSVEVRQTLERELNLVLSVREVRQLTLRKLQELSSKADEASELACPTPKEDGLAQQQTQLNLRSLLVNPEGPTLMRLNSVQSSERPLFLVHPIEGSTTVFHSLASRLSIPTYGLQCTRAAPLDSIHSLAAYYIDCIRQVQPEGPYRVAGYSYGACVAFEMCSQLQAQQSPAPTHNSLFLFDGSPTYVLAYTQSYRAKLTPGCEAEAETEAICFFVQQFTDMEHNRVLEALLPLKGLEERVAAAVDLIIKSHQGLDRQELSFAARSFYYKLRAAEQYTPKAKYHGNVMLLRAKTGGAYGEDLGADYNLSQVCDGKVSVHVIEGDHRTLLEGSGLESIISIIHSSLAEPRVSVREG

With `CC(C)(C)c1ccc(O)cc1`, in [1], the AC50 is 24.2 µM (active). Moreover, the compound was classed as inactive in experiment [2], in [3], in [4], in [5], in [6] and in experiment [7]. Besides, the result in experiment [8], in experiment [9], in experiment [10], in experiment [11] and in [12] was inactive.

As for `Nc1ccc(Cl)cc1`, the AC50 was 25.5 µM (active) in [1], 50 µM (active) in experiment [14] and 16.5 µM (active) in experiment [2]. The result in experiment [13], in experiment [3], in experiment [4], in experiment [5], in experiment [6] and in experiment [7] was inactive. The outcome in experiment [8], in experiment [9], in experiment [15], in [10], in experiment [11] and in experiment [12] was inactive.

Regarding `c1ccc2c(c1)Nc1ccccc1S2`, the AC50 in experiment [1] is 20.4 µM (active) and 25 µM (active) and 18.1 µM (active); in experiment [17] it was 9.58 µM (active) and 17.3 µM (active) and 12 µM (active); in experiment [2], 2.23 µM (active) and 2.16 µM (active) and 12.2 µM (active); in experiment [4], 50 µM (active); in [7], 67.9 µM (active). Besides, the compound was called inactive in [16], in [3], in experiment [6], in [8], in [9] and in [10]. The outcome in experiment [11] and in experiment [12] was inactive.

Regarding `CO/N=C(/C(=O)OC)c1ccccc1COc1ccccc1C`, the AC50 in experiment [1] is 4.07 µM (active); in [18], 21.2 µM (active); in experiment [13], 9.52 µM (active); in experiment [2], 4.24 µM (active); in experiment [19], 9.76 µM (active). Also, the call in experiment [14] was inactive.

Turning to `CCOP(=S)(Oc1ccc([N+](=O)[O-])cc1)c1ccccc1` (stereo not given), the AC50 in experiment [1] is 0.404 µM (active); in experiment [2], 0.786 µM (active). The call in experiment [16], in [17], in [3], in experiment [4], in experiment [5] and in experiment [6] was inactive. For the same compound, the compound was called inactive in experiment [7], in experiment [8], in [9], in [10], in [11] and in experiment [12].
